# Laboratory results taken from PubChem BioAssay AID1159580 (chemical genetic matrix, 2015).
# Where “and” joins values, the source holds several entries; their conditions need not be identical. Identical values can stand only once. The whole screen tested about 5,500 compounds, of which about 2,000 (36%) were called active. Inconclusive results (about 18%) are left out. Some of the results follow. Unmarked numbers belong to inactive results. Cut-off read from the data, not from the text of the source: active = normalized growth mostly below about 0.91 (no sharp cut-off); inconclusive = no clear call, values can overlap the other calls; inactive = mostly above about 0.92.
# Assay: chemical genetic growth profiling, strain panel (AID 1159580);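 note: tested at 20 µM; growth read once vehicle control cultures reached saturation at 30 °C; 1 = growth at the plate median or of vehicle wells; lower values mean less growth of the strain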
# Conditions: S. cerevisiae deletion strains, growth OD
compound,measurement,setting,value
COc1ccc(/C=C/C(=O)O)cc1OC,normalized growth,"locus YAL013W, strain DEP1, hits give low values",1
same,normalized growth,"locus YAL021C, strain ccr4, hits give low values",1.04
same,normalized growth,"locus YAL026C, strain drs2, hits give low values",0.99
same,normalized growth,"locus YAL030W, strain snc1, hits give low values",0.999
same,normalized growth,"locus YBL061C, strain skt5, hits give low values",0.987
same,normalized growth,"locus YBR009C, strain hhf1, hits give low values",1.01
same,normalized growth,"locus YBR021W, strain FUR4, hits give low values",1.04
same,normalized growth,"locus YBR023C, strain chs3, hits give low values",1.01
same,normalized growth,"locus YBR171W, strain sec66, hits give low values",0.965
same,normalized growth,"locus YBR229C, strain ROT2, hits give low values",1.02
same,normalized growth,"locus YBR231C, strain swc5, hits give low values",0.981
same,normalized growth,"locus YBR279W, strain paf1, hits give low values",1
same,normalized growth,"locus YCL011C, strain gbp2, hits give low values",0.991
same,normalized growth,"locus YCL016C, strain dcc1, hits give low values",1.04
same,normalized growth,"locus YCL029C, strain bik1, hits give low values",1.02
same,normalized growth,"locus YCL061C, strain MRC1, hits give low values",0.995
same,normalized growth,"locus YCL069W, strain vba3, hits give low values",0.955
same,normalized growth,"locus YCR088W, strain abp1, hits give low values",0.984
same,normalized growth,"locus YDL005C, strain med2, hits give low values",0.979
same,normalized growth,"locus YDL035C, strain GPR1, hits give low values",1.14
same,normalized growth,"locus YDL040C, strain nat1, hits give low values",0.991
same,normalized growth,"locus YDL074C, strain BRE1, hits give low values",1.4 [resistant] (active)
same,normalized growth,"locus YDL101C, strain DUN1, hits give low values",1
same,normalized growth,"locus YDL134C, strain PPH21, hits give low values",1.06
same,normalized growth,"locus YDL185W, strain tfp1, hits give low values",1
same,normalized growth,"locus YDL192W, strain arf1, hits give low values",1.03
same,normalized growth,"locus YDR001C, strain nth1, hits give low values",0.981
same,normalized growth,"locus YDR069C, strain doa4, hits give low values",0.97
same,normalized growth,"locus YDR101C, strain arx1, hits give low values",1.01
same,normalized growth,"locus YDR137W, strain rgp1, hits give low values",1.02
same,normalized growth,"locus YDR159W, strain sac3, hits give low values",0.94
same,normalized growth,"locus YDR162C, strain NBP2, hits give low values",1.13
same,normalized growth,"locus YDR195W, strain ref2",0.961
same,normalized growth,"locus YDR297W, strain sur2, hits give low values",0.984
same,normalized growth,"locus YDR318W, strain mcm21, hits give low values",1.03
same,normalized growth,"locus YDR334W, strain swr1, hits give low values",0.975
same,normalized growth,"locus YDR335W, strain msn5, hits give low values",0.984
same,normalized growth,"locus YDR388W, hits give low values",1.01
same,normalized growth,"locus YDR392W, strain spt3, hits give low values",0.943
same,normalized growth,"locus YDR502C, strain sam2, hits give low values",1.03
same,normalized growth,"locus YEL003W, strain gim4, hits give low values",0.981
same,normalized growth,"locus YEL037C, strain rad23, hits give low values",0.981
same,normalized growth,"locus YEL061C, strain CIN8 (second series), hits give low values",0.976
same,normalized growth,"locus YEL061C, strain CIN8, hits give low values",1.01
same,normalized growth,"locus YER015W, strain faa2, hits give low values",1
same,normalized growth,"locus YER016W, strain bim1, hits give low values",0.991
same,normalized growth,"locus YER110C, hits give low values",1
same,normalized growth,"locus YER111C, strain swi4, hits give low values",0.974
same,normalized growth,"locus YER155C, strain BEM2 (second series), hits give low values",0.958
same,normalized growth,"locus YER155C, strain BEM2, hits give low values",1.01
same,normalized growth,"locus YER167W, strain BCK2, hits give low values",1.01
same,normalized growth,"locus YFR010W, strain ubp6, hits give low values",0.955
same,normalized growth,"locus YGL078C, strain dbp3, hits give low values",1
same,normalized growth,"locus YGL086W, strain mad1, hits give low values",1.01
same,normalized growth,"locus YGL167C, strain pmr1, hits give low values",0.999
same,normalized growth,"locus YGL173C, strain kem1, hits give low values",0.979
same,normalized growth,"locus YGL227W, strain vid30, hits give low values",0.984
same,normalized growth,"locus YGL240W, strain doc1, hits give low values",0.989
same,normalized growth,"locus YGL248W, strain PDE1, hits give low values",1.12 [resistant] (active)
same,normalized growth,"locus YGL253W, strain hxk2, hits give low values",0.942
same,normalized growth,"locus YGR078C, strain PAC10, hits give low values",1.09
same,normalized growth,"locus YGR135W, strain pre9, hits give low values",1.04
same,normalized growth,"locus YGR252W, strain gcn5, hits give low values",1.19
same,normalized growth,"locus YHR013C, strain ard1, hits give low values",0.993
same,normalized growth,"locus YHR027C, strain rpn1, hits give low values",0.992
same,normalized growth,"locus YHR030C, strain SLT2, hits give low values",0.949
same,normalized growth,"locus YHR079C, strain IRE1 (second series), hits give low values",0.998
same,normalized growth,"locus YHR079C, strain IRE1, hits give low values",0.958
same,normalized growth,"locus YHR094C, strain hxt1, hits give low values",0.996
same,normalized growth,"locus YHR129C, strain ARP1, hits give low values",1.02
same,normalized growth,"locus YHR142W, strain chs7, hits give low values",0.993
same,normalized growth,"locus YHR200W, strain rpn10, hits give low values",0.999
same,normalized growth,"locus YIL066C, strain RNR3, hits give low values",1.01
same,normalized growth,"locus YIL073C, strain SPO22, hits give low values",1.55 [resistant] (active)
same,normalized growth,"locus YIL125W, strain kgd1, hits give low values",1.02
same,normalized growth,"locus YIR030C, strain dcg1, hits give low values",0.998
same,normalized growth,"locus YJL092W, strain hpr5, hits give low values",0.974
same,normalized growth,"locus YJL095W, strain BCK1 (second series), hits give low values",0.981
same,normalized growth,"locus YJL095W, strain BCK1, hits give low values",0.972 and 1.18
same,normalized growth,"locus YJL115W, strain asf1, hits give low values",0.998
same,normalized growth,"locus YJL129C, strain trk1, hits give low values",0.968
same,normalized growth,"locus YJL134W, strain LCB3, hits give low values",1.01
same,normalized growth,"locus YJL154C, strain vps35, hits give low values",0.976
same,normalized growth,"locus YJL164C, strain tpk1, hits give low values",1.03
same,normalized growth,"locus YJL166W, strain qcr8, hits give low values",0.999
same,normalized growth,"locus YJL168C, strain set2, hits give low values",1.01
same,normalized growth,"locus YJL187C, strain SWE1 (second series), hits give low values",1.03
same,normalized growth,"locus YJL187C, strain SWE1, hits give low values",1.01
same,normalized growth,"locus YJR043C, strain POL32, hits give low values",1.06
same,normalized growth,"locus YJR066W, strain TOR1, hits give low values",0.907
same,normalized growth,"locus YKL009W, strain mrt4, hits give low values",0.971
same,normalized growth,"locus YKL068W, hits give low values",0.988
same,normalized growth,"locus YKL085W, strain MDH1 (second series), hits give low values",1
same,normalized growth,"locus YKL085W, strain MDH1, hits give low values",1
same,normalized growth,"locus YKL160W, strain elf1, hits give low values",1.04
same,normalized growth,"locus YKR001C, strain vps1, hits give low values",1.08
same,normalized growth,"locus YKR026C, strain gcn3, hits give low values",0.963
same,normalized growth,"locus YKR091W, strain srl3, hits give low values",1.01
same,normalized growth,"locus YLL001W, strain dnm1, hits give low values",0.976
same,normalized growth,"locus YLL026W, hits give low values",0.997
same,normalized growth,"locus YLL041C, strain sdh2, hits give low values",0.992
same,normalized growth,"locus YLR027C, strain aat2, hits give low values",1
same,normalized growth,"locus YLR039C, strain RIC1, hits give low values",1.42 [resistant] (active)
same,normalized growth,"locus YLR058C, strain SHM2, hits give low values",1.01
same,normalized growth,"locus YLR102C, strain apc9, hits give low values",0.996
same,normalized growth,"locus YLR113W, strain HOG1, hits give low values",0.968
same,normalized growth,"locus YLR221C, strain rsa3, hits give low values",0.95
same,normalized growth,"locus YLR258W, strain gsy2, hits give low values",1.02
same,normalized growth,"locus YLR262C, strain YPT6 (second series), hits give low values",0.995
same,normalized growth,"locus YLR268W, strain sec22, hits give low values",1.05
same,normalized growth,"locus YLR320W, strain mms22, hits give low values",0.99
same,normalized growth,"locus YLR342W, strain FKS1 (second series), hits give low values",1.01
same,normalized growth,"locus YLR342W, strain FKS1, hits give low values",1.01
same,normalized growth,"locus YLR357W, strain rsc2, hits give low values",0.988
same,normalized growth,"locus YLR370C, strain arc18, hits give low values",0.971
same,normalized growth,"locus YLR371W, strain rom2, hits give low values",1.02
same,normalized growth,"locus YLR384C, strain iki3, hits give low values",0.998
same,normalized growth,"locus YML016C, strain PPZ1, hits give low values",1
same,normalized growth,"locus YML032C, strain rad52, hits give low values",1.02
same,normalized growth,"locus YML120C, strain ndi1, hits give low values",1.01
same,normalized growth,"locus YML124C, strain tub3, hits give low values",0.994
same,normalized growth,"locus YMR058W, strain fet3, hits give low values",0.991
same,normalized growth,"locus YMR078C, strain ctf18, hits give low values",1.01
same,normalized growth,"locus YMR125W, strain sto1, hits give low values",0.974
same,normalized growth,"locus YMR129W, hits give low values",1
same,normalized growth,"locus YMR205C, strain PFK2, hits give low values",1.05
same,normalized growth,"locus YMR223W, strain ubp8, hits give low values",1.03
same,normalized growth,"locus YMR231W, strain pep5, hits give low values",0.965
same,normalized growth,"locus YMR307W, strain GAS1, hits give low values",1.53 [resistant] (active)
same,normalized growth,"locus YNL067W, strain RPL9B, hits give low values",1
same,normalized growth,"locus YNL071W, strain lat1, hits give low values",0.998
same,normalized growth,"locus YNL128W, strain TEP1, hits give low values",1.02
same,normalized growth,"locus YNL183C, strain NPR1, hits give low values",0.904
same,normalized growth,"locus YNL209W, strain ssb2, hits give low values",1.01
same,normalized growth,"locus YNL233W, strain BNI4, hits give low values",1.12
same,normalized growth,"locus YNL248C, strain rpa49, hits give low values",0.958
same,normalized growth,"locus YNL250W, strain rad50, hits give low values",1.03
same,normalized growth,"locus YNL271C, strain bni1, hits give low values",1.02
same,normalized growth,"locus YNL298W, strain CLA4, hits give low values",1.05
same,normalized growth,"locus YNL307C, strain MCK1, hits give low values",1.01
same,normalized growth,"locus YNL322C, strain KRE1 (second series), hits give low values",0.981
same,normalized growth,"locus YNL322C, strain KRE1, hits give low values",1.01
same,normalized growth,"locus YNR049C, strain mso1, hits give low values",0.99
same,normalized growth,"locus YNR052C, strain pop2, hits give low values",1.02
same,normalized growth,"locus YOL006C, strain TOP1, hits give low values",1.83 [resistant] (active)
same,normalized growth,"locus YOL012C, strain htz1",1.37
same,normalized growth,"locus YOL147C, strain pex11, hits give low values",1.01
same,normalized growth,"locus YOR001W, strain rrp6, hits give low values",0.926
same,normalized growth,"locus YOR061W, strain CKA2, hits give low values",0.995
same,normalized growth,"locus YOR069W, strain VPS5, hits give low values",1.01
same,normalized growth,"locus YOR070C, strain gyp1, hits give low values",0.999
same,normalized growth,"locus YOR080W, strain dia2, hits give low values",0.978
same,normalized growth,"locus YOR083W, strain WHI5, hits give low values",1.04
same,normalized growth,"locus YOR106W, strain vam3, hits give low values",1.02
same,normalized growth,"locus YOR136W, strain idh2, hits give low values",1.01
same,normalized growth,"locus YOR144C, strain elg1, hits give low values",1
same,normalized growth,"locus YOR184W, strain ser1, hits give low values",1.08
same,normalized growth,"locus YOR231W, strain MKK1, hits give low values",0.944
same,normalized growth,"locus YOR265W, strain rbl2, hits give low values",0.991
same,normalized growth,"locus YOR270C, strain vph1, hits give low values",0.977
same,normalized growth,"locus YOR290C, strain snf2, hits give low values",1.04
same,normalized growth,"locus YOR316C, strain cot1, hits give low values",1.01
same,normalized growth,"locus YPL051W, strain arl3, hits give low values",0.98
same,normalized growth,"locus YPL078C, strain atp4, hits give low values",1.03
same,normalized growth,"locus YPL106C, strain sse1, hits give low values",1.04
same,normalized growth,"locus YPL240C, strain hsp82, hits give low values",0.986
same,normalized growth,"locus YPL256C, strain CLN2, hits give low values",0.968
same,normalized growth,"locus YPR119W, strain clb2, hits give low values",1.01
same,normalized growth,"locus YPR141C, strain kar3, hits give low values",1
same,normalized growth,"locus YPR163C, strain tif3, hits give low values",1.02
same,normalized growth,"locus YPR167C, strain met16, hits give low values",1.03
same,normalized growth,"strain wtn01, hits give low values",1.02
